# Laboratory results as given in PubChem BioAssay AID652042 (Broad Institute, 2013).
# Screen size: about 1,100 compounds; about 350 (32%) were called active. No rule for the calls is given here. These entries were drawn from the full list. Measured potencies and affinities stand elsewhere.
# Test: viability loss in CEM21 cells – cell-based, CellTiter-Glo luminescence, cherry-picked, cytotoxicity control for viral fusion inhibitor project, dose response (AID 652042)
# Conditions: CellTiter-Glo ATP luminescence, 24 h; series mostly up to 35 µM
row,SMILES,"activity change, negative = cytotoxicity"
1,COc1ccc(N2CCN(C(=O)C3CCC(Cn4c(=S)[nH]c5ccccc5c4=O)CC3)CC2)cc1 (stereo not given),inactive
2,CC(C)CCSc1nc(N)c(C#N)cc1C#N,inactive
3,COC(=O)C1(C(=O)OC)C[C@H](c2ccc(OC)cc2)N(Cc2ccccc2OC)[C@@H]1c1cccs1,inactive
4,COc1ccc(CNc2ncnc3ccccc23)cc1,inactive
5,CC(C)(C)c1ccc(C(=O)Nc2ccc(CC(=O)O)cc2)o1,inactive
6,Cc1nn(C)c(C)c1CN(C)S(=O)(=O)c1ccc2ccccc2c1,inactive
7,CS(=O)(=O)N(Cc1ccc(Cl)cc1)c1ccc(C(=O)NCCC2=CCCCC2)cc1,inactive
8,Cc1ccc2c(c1)c1c3n2CCN(CC(N)=O)C3CCC1 (stereo not given),inactive
9,CO[C@H]1CN(C)C(=O)c2cc(NS(=O)(=O)c3ccc(Cl)cc3)ccc2OC[C@@H](C)N(C)C[C@@H]1C,inactive
10,Cc1cc2ncn(S(=O)(=O)N3CCCCC3)c2cc1C,inactive
11,CC(=O)Nc1sc2c(c1C(c1ccc(F)cc1)N1CCOCC1)CCCC2 (stereo not given),inactive
12,CC(C)(C)c1ccc(C(=O)N2CCCCCC2=O)cc1,inactive
13,CN(C[C@@H](CC1CCCCC1)N(C[C@H](Cc1ccccc1)N(CCc1ccccc1)N=O)N=O)N=O,inactive
14,CC[C@]1(C(=O)OC)[C@H]2C(=O)N(Cc3ccccc3)C(=O)[C@H]2[C@H]2CN=C(SCC3CC3)N21,inactive
15,CO[C@@H]1CN(C)C(=O)c2ccc(NC(C)=O)cc2OC[C@@H](C)N(Cc2cncnc2)C[C@@H]1C,inactive
16,COc1ccc(-c2cn3c(C)c(C(=O)Nc4cccc(NC(C)=O)c4)sc3n2)cc1,inactive
17,O=C(N/N=C/c1ccc(-n2ccnc2)cc1)c1cccs1,inactive
18,Cc1ccc(-n2nnnc2-c2cnn(-c3ccc(F)cc3)c2C(F)(F)F)cc1,inactive
19,CCc1ccc([C@H]2[C@@H]3C(=O)C[C@@H]4C(=O)N(C5CCCCC5)C(=O)[C@@H]4[C@@H]3CN2S(=O)(=O)c2ccc(C)cc2)cc1,inactive
20,COc1ccc(OC2C(=O)N(Cc3ccc4c(c3)OCO4)C2c2cccs2)cc1 (stereo not given),inactive
21,COC(=O)[C@H](Cc1ccccc1)NC(=O)Cn1cnc(C(=O)Nc2ccc(C)c(C)c2)n1,inactive
22,O=S(=O)(c1ccccc1Cl)N1CCCC1c1nc(-c2ccc(Cl)cc2)no1 (stereo not given),inactive
23,CCNC(=O)C[C@@H]1CC[C@@H]2[C@H](COC[C@@H](O)CN2C(=O)c2ccccn2)O1,inactive
24,COC(=O)C1(C(=O)OC)C[C@H](c2ccccc2)N(Cc2ccccc2OC)[C@@H]1c1ccccc1,inactive
25,COc1ccc(CCNc2oc(-c3cccc4ccccc34)nc2P(=O)(OC)OC)cc1OC,inactive
